A short description of assay [1]: Cell Viability - BJ (AID 421; calls by dose curve;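 also: potency is read from the fitted curve at half-maximal effect; cells exposed to compound for 40 hours at 37 °C before readout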). As to conditions: BJ fibroblast viability, qHTS. The method in brief:
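Cytotoxicity in human BJ foreskin fibroblasts is scored as loss of cellular ATP after a 40-hour exposure, measured by luciferase luminescence. Controls are DMSO and 100 uM tamoxifen.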
A general note: Quantitative high-throughput screening tests each substance at several concentrations.

Assay [2] in a line: Cell Viability - Jurkat (AID 426;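 active = dose-dependent loss of cell ATP signal giving a full or clear fitted curve, ranked by lower potency value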;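 also: potency is read from the fitted curve at half-maximal effect; cells exposed to compound for 40 hours at 37 °C before ATP read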). As to conditions: qHTS. The method in brief:
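Cytotoxicity was scored as loss of cellular ATP, measured by luciferase-based luminescence, in Jurkat clone E6-1 cells after 40 h compound treatment; tamoxifen and doxorubicin served as positive controls.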

The nature of assay [3]: Cell Viability - Hek293 (AID 427;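 active = compounds whose dose-response curve shows a full or clear partial loss of cell viability, called from curve shape rather than a numeric limit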;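 also: potency is read from the fitted curve at half-maximal effect; cells exposed to compound for 40 hours at 37 °C before reading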). The note with it: qHTS. The method in brief: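 qHTS, human embryonic kidney (adenovirus-transformed) cells; 40 hr cpd, 37 °C; CellTiter-Glo ATP luminescence. Norm: DMSO = 0, 100 uM tamoxifen = 100% inhibition. Hill-fit AC50.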
Assay [4] can be described thus: Cell Viability - HepG2 (AID 433; calls by dose curve;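 also: potency is read from the fitted curve at half-maximal effect; potency for ATP loss meaning cytotoxicity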). The note with it: qHTS. The method in brief: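 Cytotoxicity is scored as loss of intracellular ATP in HepG2 cells exposed to compounds for 40 h. Concentration-response curves, normalized to DMSO and 100 uM tamoxifen, give AC50 values.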
The nature of assay [5]: Cell Viability - MRC5 (AID 434; calls by dose curve;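 also: potency is read from the fitted curve at half-maximal effect; cells exposed to compound for 40 hours at 37 °C; potency reflects cytotoxicity seen as loss of intracellular ATP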). As to conditions: MRC5 lung fibroblast viability, qHTS. The method in brief: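 Decrease in intracellular ATP, quantified by luciferase light output, reflects compound toxicity toward MRC5 cells exposed for 40 hr in complete culture medium. Concentration-response curves, scaled between DMSO and 100 uM tamoxifen, gave AC50 values.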
The nature of assay [6]: Cell Viability - SK-N-SH (AID 435; calls by dose curve;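 also: potency is read from the fitted curve at half-maximal effect; compound exposure lasted 40 h at 37 °C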). The note with it: SK-N-SH neuroblastoma cell viability qHTS. The method in brief: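 Cells seeded at 1500 per well and incubated 5 hr at 37 °C. Compound added, then 40 hr at 37 °C. CellTiter-Glo added, 20 min at room temperature, luminescence read.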
The target in assay [7] is Mitogen-activated protein kinase 10 (Mus musculus) (UniProt Q61831). Put plainly: JNK3 AlphaScreen Assay (AID 530; active = well fitted curve in either direction with a large enough effect, not every such curve was filed as active;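 also: kinase came from lysate of stimulated human HepG2 cells; signal reports phosphorylation of biotinylated GST-cJun 1-79 at Ser73 with 10 µM ATP; % is scaled to controls: 0 for no effect and ±100 for the full control effect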). As to conditions: JNK3 lysate, c-Jun phosphorylation; series mostly up to 57.1 µM. The method in brief:
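Biotinylated GST-cJun(1-79) served as substrate for JNK3 in HepG2 lysates stimulated with IL-1beta and TNF-alpha. ATP was 10 uM final, pH 7.6. Ser73 phosphorylation was quantified by AlphaScreen (680 nm excitation).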

The nature of assay [8]: Cell Viability - NIH 3T3 (AID 541).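 Also: plate controls were DMSO alone for no effect and tamoxifen positive control for full effect; nearly all actives have a fitted effect of over 25% in size.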 As to conditions: NIH 3T3 cell viability, qHTS; activity change, negative = cytotoxicity: at 92.2 µM (top of the series). The method in brief:
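In this cytotoxicity screen, acute toxicity is scored as an ATP drop measured by CellTiter-Glo in NIH 3T3 fibroblasts following a 40 hr, 37 °C incubation with compound.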

Assay [9] in a line: Cell Viability - H-4-II-E (AID 543). Also: % is scaled to controls: 0 for no effect and ±100 for the full control effect; nearly all actives have a fitted effect of over 35% in size. The note with it: H-4-II-E rat hepatoma viability; series mostly up to 92.2 µM. The method in brief: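 AC50 from Hill-modelled qHTS concentration-response curves. H-4-II-E rat hepatoma cells in complete medium, 40 hr exposure at 37 °C, viability by CellTiter-Glo ATP luminescence.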
Assay [10] in a line: Cell Viability - Mesenchymal (AID 546).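 Also: cells exposed to compound for 40 hours before reading.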 As to conditions: mesenchymal cells viability, qHTS; activity change, negative = cytotoxicity: at 91.7 µM (top of the series). The method in brief: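 In this qHTS cytotoxicity format, glomerulus-derived human mesenchymal kidney cells received compound for 40 hr, then luciferase-based ATP quantitation. Concentration-response data were fitted with the Hill equation.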

The nature of assay [11]: Cellular Toxicity (caspase-3) HepG2 (AID 654).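 Also: cells exposed to compound for 16 hours before reading.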 The note with it: HepG2 caspase-3 activation, luminescence, 0% = DMSO only, 100% = tamoxifen; series mostly up to 92.2 µM. The method in brief: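 Concentration-response AC50 values reflect caspase-3/7 induction in HepG2 cells after 16 hours of compound exposure, quantified by luminescence from liberated aminoluciferin and referenced to 100 uM tamoxifen as full stimulation.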

A short description of assay [12]: Cellular Toxicity (caspase-3) HUV-EC-C (AID 656). The note with it: HUV-EC-C cells, caspase-3 activation (apoptosis), vehicle = 0, 100 µM tamoxifen = 100%; series mostly up to 92.2 µM. The method in brief:
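Read-out: luminescence proportional to caspase 3/7 activity, measured 20 min after adding Caspase-Glo 3/7 reagent. Cells (HUV-EC-C) had received compound for 16 hr at 37°C. Increases relative to DMSO and 100 uM tamoxifen gave concentration-response AC50 values.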

A short description of assay [13]: Cellular Toxicity (caspase-3) BJ (AID 658). The note with it: BJ fibroblasts, luminescence, normalized: DMSO 0%, staurosporine 100%; series mostly up to 91.7 µM. The method in brief: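 Plated BJ cells (1000/well) rested 5 hr, received compound for 16 hr at 37 °C, then Caspase-Glo 3/7 reagent for 1 hr at room temperature before luminescence reading.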
Assay [14] is described as follows: Cellular Toxicity (caspase-3) MRC-5 (AID 659). As to conditions: MRC-5 cells, luminescence, normalized: DMSO 0%, 10 µM staurosporine 100%; series mostly up to 91.7 µM. The method in brief: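 Apoptosis readout in MRC-5 cells: luciferase light generated after caspase 3/7 cleaves a peptide-aminoluciferin substrate, measured post 16 hr compound incubation at 37 °C.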

Assay [15] can be described thus: Cellular Toxicity (caspase-3) Mesangial (AID 660).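 Also: cells exposed to compound for 16 h before the caspase read.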 The note with it: mesangial cells, normalized: DMSO 0%, 100 µM tamoxifen 100%; series mostly up to 91.7 µM. The method in brief:
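AC50 values come from Hill-equation fits of caspase 3/7 activation, measured as Caspase-Glo luminescence in human glomerular mesangial cells exposed to compound for 16 h at 37 °C; 100% set by 100 uM tamoxifen.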

Assay [16] can be described thus: Cellular Toxicity (caspase-3) Hek293 (AID 664).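 Also: cells exposed to compound for 16 h at 37 °C before readout.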 As to conditions: HEK293 caspase-3 activation, DMSO = 0%, 100 µM tamoxifen = 100%; series mostly up to 92.2 µM. The method in brief: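 Apoptosis readout: Caspase-Glo 3/7 signal in human HEK293 cells following 16-hour compound incubation. Responses scaled between DMSO baseline and 100 uM tamoxifen.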
Assay [17] in a line: Cellular Toxicity (caspase-3) Renal Proximal Tubule (AID 667).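 Also: cells exposed to compound for 16 hours at 37 °C before detection.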 The note with it: renal proximal tubule cells, primary cells freshly taken from rat, solvent-only wells 0%, staurosporine 100%; series mostly up to 91.7 µM. The method in brief:
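In qHTS format, rat primary proximal tubule cells seeded at 1000 per well are exposed to compounds for 16 hours at 37 °C. An increase in Caspase-Glo 3/7 luminescence indicates caspase activation.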

Assay [18] in a line: qHTS Assay for Identification of Small Molecule Inducers of Hypoxia Response (AID 2120; active = well fitted curve in the direction sought with a large enough effect in the signal ratio, with a control signal flat, not every such curve was filed as active; the % refers to the signal ratio; also: 0% is about no effect). The note with it: hypoxia response reporter cells, beta-lactamase ratio readout; series mostly up to 104 µM. The method in brief:
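HRE-bla ME-180, 2500 cells/well, 0.5% dialyzed FBS medium; cpd titration, 17 h 37 degrees C; CCF4 2.5 h RT; Ex 405, Em 460/530 ratio -> %Activity, AC50.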

Assay [19] can be described thus: qHTS assay for small molecule antagonists of retinoid X receptor alpha signaling (AID 588546).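 Also: cells stimulated with 9-cis-retinoic acid as agonist; % is scaled to controls: 0 for no effect and ±100 for the full control effect.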 The note with it: HEK293T RXRa-UAS-bla, beta-lactamase ratio, antagonist mode; measured here: W530 green channel, cytotoxicity proxy. The method in brief: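 Beta-lactamase reporter inhibition, read as CCF4 fluorescence ratio (ex 405, em 460/530 nm) after 2 h at RT. HEK293T UAS-bla cells, 2500/well, were stimulated with 9-cis-RA at 500 or 100 nM final alongside test compound for 18 h at 37 C.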

Assay [20] addresses Peroxisome proliferator-activated receptor alpha (Homo sapiens) (UniProt Q07869). Put plainly: qHTS assay for small molecule agonists of the peroxisome proliferator-activated receptor alpha (PPARalpha) signaling pathway (AID 651778). Also: % of control where 0% means no effect. The note with it: PathHunter PPARalpha complementation, chemiluminescence, 6 h; max response: stronger effect = higher value. The method in brief:
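Cells plated at 2,000/well and held overnight at 37 C, 5% CO2, then compound added by pin tool for 6 hr; after PathHunter detection reagent and 60 min at room temperature, chemiluminescence from enzyme complementation was read.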

Consider 5 molecules from PubChem BioAssay (NCATS).

Each structure is given as a SMILES string. Values joined by “and” are separate entries in the source; they are usually repeats but may differ in a detail not shown here. Equal entries are not always repeated. Inconclusive results are not listed. Active and inactive are the calls of the source. Unless noted, calls follow the shape of the dose curve; as a rule, active = well fitted curve in the direction sought with a large enough effect; inconclusive = small, poorly fitted or top-dose-only effect, or another doubt; inactive = no such curve, though single readings can be large; an effect the other way counts as inactive or inconclusive.

Chain of Peroxisome proliferator-activated receptor alpha (Homo sapiens) (Q07869 whole entry, looked up): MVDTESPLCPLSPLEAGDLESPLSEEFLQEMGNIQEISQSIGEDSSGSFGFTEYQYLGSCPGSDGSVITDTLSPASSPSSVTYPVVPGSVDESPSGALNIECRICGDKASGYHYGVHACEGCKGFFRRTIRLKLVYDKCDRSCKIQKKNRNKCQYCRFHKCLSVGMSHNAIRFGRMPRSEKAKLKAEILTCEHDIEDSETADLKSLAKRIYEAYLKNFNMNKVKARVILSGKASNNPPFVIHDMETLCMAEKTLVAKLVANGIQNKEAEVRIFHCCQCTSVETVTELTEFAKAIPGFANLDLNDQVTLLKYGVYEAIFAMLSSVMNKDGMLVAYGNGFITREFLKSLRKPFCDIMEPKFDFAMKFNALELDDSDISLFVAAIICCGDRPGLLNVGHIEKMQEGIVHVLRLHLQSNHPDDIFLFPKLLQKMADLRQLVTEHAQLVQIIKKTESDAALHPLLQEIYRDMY

With `CCO`, the Potency in assay [1], in assay [2], in [3], in assay [4], in assay [5] and in assay [6] was > 92 µM (inactive) in each case. The Potency entry in [7], in [8] and in [9] was “inactive” each time. Also, in assay [10], the activity change, negative = cytotoxicity is -1.16% (inactive). In addition, the molecule was called inactive in assay [11], in [12], in assay [13], in assay [14], in assay [15] and in [16]. In addition, the outcome in assay [17] and in assay [18] was inactive. Also, the max response was -7.92% in assay [19] and -0.991% (inactive) in assay [20].

Regarding `Cc1ccc(N)c([N+](=O)[O-])c1`, the Potency in [1], in assay [2], in assay [3], in assay [4], in assay [5] and in assay [6] was > 92 µM (inactive) each time. Further, the Potency entry in assay [7], in assay [8] and in assay [9] was “inactive” in each case. In addition, the activity change, negative = cytotoxicity in [10] is 5.43% (inactive). The outcome in assay [11], in assay [12], in [13], in [14], in assay [15] and in assay [16] was inactive. Further, the call in assay [17] and in assay [18] was inactive. Also, the max response in assay [19] was -10.8% and -10%; in [20] it was -6.83% (inactive) and -1.01% (inactive).

On to `COc1ccc2nc(N)sc2c1`, for which the Potency in [1], in [2], in [3], in assay [4], in assay [5] and in assay [6] was > 92 µM (inactive) in each case. Also, the Potency result in [7], in assay [8] and in [9] was “inactive” throughout. Also, the activity change, negative = cytotoxicity in assay [10] was -1.25% (inactive). The molecule was called inactive in [11], in [12], in assay [13], in assay [14], in assay [15] and in assay [16]. Further, the molecule was classed as inactive in assay [17] and in assay [18]. For the same molecule, the max response in assay [19] is -1.24% and 0.0893%; in assay [20], -0.146% (inactive) and -0.816% (inactive).

`CC1=CC(C)(C)Nc2ccccc21`: the Potency in [1], in assay [2], in [3], in [4], in [5] and in [6] was > 92 µM (inactive) in each case. The Potency result in assay [7], in assay [8] and in assay [9] was “inactive” throughout. For the same molecule, the activity change, negative = cytotoxicity in [10] was 16.2% (inactive) and 9.84% (inactive). Further, the molecule was classed as inactive in [11], in assay [12], in [13], in assay [14], in [15] and in assay [16]. Also, the outcome in assay [17] and in assay [18] was inactive. Besides, the max response was -11.3% and -9.31% in assay [19]; 2.08% (inactive) and -3.28% (inactive) in [20].

On to `CN(C)CCCCCCN(C)C`, for which the Potency in assay [1], in assay [2], in assay [3], in [4], in assay [5] and in [6] was > 92 µM (inactive) throughout. The Potency result in assay [8] and in assay [9] was “inactive” each time. The activity change, negative = cytotoxicity in [10] is 10.5% (inactive). The molecule was called inactive in [11], in assay [12], in assay [13], in assay [14], in assay [15] and in [16]. For the same molecule, the molecule was called inactive in [17] and in assay [18]. Also, the max response was -0.59% in assay [19] and -5.54% (inactive) in assay [20].
